Experimental data: PubChem BioAssay (NCI)
“And” between values parts separate entries of the source, which are not always exact repeats. Identical values can stand only once. This is part of a sample that, as a whole, favours compounds with a hit. Of some 83,000 tested, about 20% had one in any assay.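 Activity criterion: percent growth below 10, measured after cells in 96-well plates were exposed to a single compound concentration for 48 hours.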 Unmarked numbers belong to inactive results. The source made the active and inactive calls.

tested on: OVCAR-3 ovarian; experiment: NCI-60 one-dose screen, 48 h (100 = growth as untreated, 0 = no growth, -100 = all killed); conditions: 10 µM unless noted
Method: Growth inhibition of the OVCAR-3 human tumor cell line is measured as a screen for anti-cancer activity. Cells are grown in 96 well plates and exposed to the test compound for 48 hours. Compounds are tested at a single concentration, which is 10^-5 M for most compounds. The reported endpoint is percent growth (GI% or GIPRCNT), where numbers from 0 - 100% represent growth inhibition, and numbers from -100% - 0 represent cell death. For example, a value of 40 represents 60% growth inhibition. A value of 0 means no net growth occurred over the course of the experiment. A value of -40 indicates 40% of cells at the beginning of the experiment died by the end of the experiment. A value of -100 means all cells are dead at the end of the experiment.
NCI-60 Human Tumor Cell Lines Screen was performed using the standard one-dose NCI protocol, which is described in more detail at https://dtp.cancer.gov/discovery_development/nci-60/default.htm.
Compounds with GIPRCNT values below 10 were considered active. Activity score was based on GIPRCNT using the following formula: […]
Score is 0 for GIPRCNT values of 100 or above, 50 for GIPRCNT values of 0, and 100 for GIPRCNT values of -100.

Row | SMILES | growth
1 | CNC(=O)Oc1ccc(Cl)cc1SSc1cc(Cl)ccc1OC(=O)NC | 54.7%
2 | Cc1ccc(S(=O)(=O)n2cc([C@@]3(O)C[C@H](CSC#N)OC3=O)c3ccccc32)cc1 | 54.8%
3 | CC1=C2[C@H]3OC(=O)[C@@H](C)[C@@H]3CC[C@@]2(C)C=CC1=O | 129%
4 | Cc1nnc([S-])o1.[Au+].c1ccc([PH+](c2ccccc2)c2ccccc2)cc1 | -61.4% (active)
5 | CN1CCc2cc3c(cc2C1O)OCO3 (stereo not given) | 17.1% and 105%
6 | C[C@]12CC[C@H]3[C@@H](C[C@@H]4SC(Nc5cccc(F)c5)=N[C@@]45CC(=O)CC[C@]35C)[C@@H]1CCC2=O | -5.24% (active)
7 | CO[C@H]1[C@H](O[C@@H]2C[C@@H]3C/C=C/C(=O)O[C@@H](CO)C[C@H](O)[C@@H]4C[C@H](C)[C@H](C/C=C\C=C\[C@H](C)C[C@H](C2)O3)O4)O[C@@H](C)[C@H](O)[C@H]1O | 60.2%
8 | Cc1cc(NC(=O)NCCCOc2ccc(N3C(N)=NC(N)=NC3(C)C)cc2Cl)ccc1S(=O)(=O)F | 24.2%
9 | CC1OC(=O)C(C(C)C)NC(=O)C(C(C)C)OC(=O)C(C(C)C)NC(=O)C(C)OC(=O)C(C(C)C)NC(=O)C(C(C)C)OC(=O)C(C(C)C)NC(=O)C(C)OC(=O)C(C(C)C)NC(=O)C(C(C)C)OC(=O)C(C(C)C)NC1=O (stereo not given) | -18.9% (active)
10 | NC(=O)Oc1cc(OC(N)=O)cc(N(CCCl)CCCl)c1 | 82.8%
11 | Oc1ccccc1C=NCCN=Cc1ccccc1O.[Fe] | 112%
12 | NC(=O)c1c(Br)c(Br)c(Br)c(Br)c1C(=O)O (tested in a mixture with another compound) | 111% and 112%
13 | N#CCCc1ccccc1 | 119%
14 | COc1cc2c(cc1OC)-c1c3c(cc4c1[C@@H](C2)N(C)CC4)OCO3 | 76.1%
15 | CC[C@@H](C)C(=O)O[C@H]1[C@H](O)[C@H]2[C@@H](CN3C[C@@H](C)CC[C@H]3[C@@]2(C)O)[C@@H]2C[C@]34O[C@]5(O)[C@@H](OC(=O)[C@@](C)(O)CC)CC[C@@]3(C)[C@@H]5[C@@H](OC(C)=O)[C@@H](OC(C)=O)[C@H]4[C@@]21O | 106%
16 | C[C@]12CC[C@H](O)C[C@@H]1CC[C@@H]1[C@@H]2CC[C@]2(C)OC(=O)CC[C@@H]12 | 99%
17 | CCCCS(=O)(=O)Cl | 120%
18 | CCCCOC(N)=O | 109%
19 | CN1C2CCC1[C@@H](COC(=O)c1ccccc1)[C@@H](O)C2 (stereo not given in full) | 111%
20 | COc1ccc(/C=C(/C)[N+](=O)[O-])cc1OC | -94.1% (active) and -99.7% (active)

Row | SMILES | growth
21 | O=C(O)C(O)c1ccc(Cl)cc1 (stereo not given) | 116% and 104%
22 | ClCc1ccc(Cl)c(Cl)c1 | 114%
23 | O=C=Nc1ccc(Br)cc1 | 105%
24 | CCC1CCC(=O)O1 (stereo not given) | 108% and 110%
25 | CC1(C)CN=C(NN=C(/C=C/c2ccc(C(F)(F)F)cc2)/C=C/c2ccc(C(F)(F)F)cc2)NC1 | -88% (active)
26 | CC[C@H](C)[C@H](NC(=O)C12CC(NC)(C1)C2)C(=O)N(C)[C@H](C[C@@H](OC(C)=O)c1nc(C(=O)N[C@@H](Cc2ccccc2)C[C@H](C)C(=O)OC)cs1)C(C)C | -14.1% (active)
27 | C#Cc1cccc(Nc2nc(Cl)nc3cc(NC(=O)CF)ccc23)c1 | 53.5%
28 | O=C1NC(=O)C(=C/C=C/c2ccccc2)C(=O)N1 | 11.8%
29 | CC[C@H](C)[C@H](NC(=O)[C@H]1CCCCN1C)C(=O)N(C)[C@H](C[C@@H](OC(C)=O)c1nc(C(=O)NC23C4C5C2C2C3C4C52C(=O)OC)cs1)C(C)C (stereo not given in full) | -7.47% (active)
30 | COc1ccc(N)cc1N | 120%
31 | Oc1cc(N2CC2)c(O)cc1N1CC1 | -34.4% (active)
32 | C[N+]1(CC#CC[N+]2(C)CCCC2)CCCC1 | 102%
33 | C[C@]12CCc3nc(-c4ccc(O)c(O)c4)sc3C1=CC[C@@H]1[C@@H]2CC[C@]2(C)C(=O)CC[C@@H]12 | 87.5%
34 | Cc1nc2ccccc2c(=O)n1-c1ccccc1F | 107%
35 | C/C(=C\c1ccn(-c2ccc(N)cc2F)n1)[C@@H]1C[C@@H]2O[C@]2(C)CCC[C@H](C)[C@H](O)[C@@H](C)C(=O)C(C)(C)[C@@H](O)CC(=O)O1 | -4.43% (active)
36 | O=C(NC(Cl)=C(Cl)Cl)P(=O)(c1ccccc1)c1ccccc1 | 115%
37 | CC(=O)Cc1ccc2c(c1)OCO2 | 110%
38 | C[N+]12CCC34C5=CC(=O)C(=O)C=C5[N+]5(C)C(=O)CC6OCC=C(C1)C(CC32)C6C45 (stereo not given) | 103%
39 | C=C[Se]CC(=O)/C=C/c1ccccc1 | 89.1%
40 | COc1cc2c(c(OC)c1OC)-c1ccc(O)cc1[C@@H](NC(C)=O)CC2 | -39.1% (active) and -30.9% (active)
